Compounds without any hit were thinned out: in the full panel of roughly 83,000, 20% have a hit.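 The endpoint reported here, percent growth, reads 100 for growth as untreated, 0 for no net growth and -100 for all cells dead.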 Unmarked numbers belong to inactive results. Activity calls are given as the source filed them. Rule for the calls: active = growth percent below 10; inactive = the rest.

In the assay the test system is MDA-MB-468 breast. Description: NCI-60 one-dose screen, 48 h (100 = growth as untreated, 0 = no growth, -100 = all killed). The following applies: 10 µM unless noted.
Turning to `C/C(=N\NC(=S)N1CCCC1)c1ccccn1`, the growth was -31.9% (active).

For `CS(=O)(=O)Nc1cccc(-c2cc(-c3ccccc3Cl)c(C#N)c(N)n2)c1`, the growth was -9.46% (active).

For the compound `CCCCCCCCOC(=O)c1ccccn1`, the growth was 107%.

`CN1CCN(c2nc(NCCCCNc3ccnc4cc(Cl)ccc34)c3ccccc3n2)CC1`: the growth is 62.4%.

`O=C(c1ccc(Cl)cc1)N1CCN(c2ccnc3cc(Cl)ccc23)CC1`: the growth was 72.7%.

For the compound `COc1ccc(C(=O)OC2C(OC3C(O)COC(O[C@H]4C[C@H]5[C@@H]6CC=C7C[C@@H](O)CC[C@]7(C)[C@H]6CC[C@]5(C)[C@H]4[C@H](C)C(=O)CCC(C)C)C3OC(C)=O)OCC(O)C2O)cc1` (stereo partly drawn), the growth was -34.1% (active).

Take `CCOC(=O)c1ccc2c(c1)[n+](=O)c(C(=O)c1ccc3ccccc3c1)c(C(F)(F)F)n2[O-]`: the growth is -92.6% (active).

On to `CC1OC(n2c3ccccc3c3c4c(c5c6ccccc6[nH]c5c32)C(=O)N(CCN2CCOCC2)C4=O)CC(O)C1O` (stereo not drawn), for which the growth was -10.8% (active).

Regarding `S=c1nc2[nH]c3ccccc3c2n[nH]1`, the growth was 109%.

As to `CC[C@H](Nc1nc(N)nc(C)c1C#N)c1nc2cccc(NCCCCCC(=O)NO)c2c(=O)n1-c1ccccc1`, the growth was 11.7%.

With `CN(Cc1ccccc1)c1nc(Cl)c(C2CC(c3ccc(Cl)cc3)=NN2c2cc(Cl)cc(Cl)c2)s1` (stereo not drawn), the growth was 101%.

As for `NS(=O)(=O)c1ccc(CCn2c(SCC(=O)c3ccc(Cl)cc3)nc3ccccc3c2=O)cc1`, the growth is 105%.

In the case of `CCn1c2c(c3ccccc31)SC1c3cccn3CCN1C2=S` (stereo not drawn), the growth is -1.66% (active).

The record behind these values is PubChem BioAssay (NCI).
